# Reference: PubChem BioAssay
# The source made the active and inactive calls.
# How the values were obtained:
# [1] = optical density shifts of acrAB sulA E. coli – strain DRC41, OD650, 48 h, E. coli filamentation inducer project, primary screen (AID 1152); details: higher = more signal, called active from +8 up or from −8 down;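 note: E. coli MC1000 strain DRC41 lacking acrAB efflux pump and sulA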
# [2] = probe aLefty1 binding on compound microarray – biochemical, small-molecule microarray, 635/667 nm fluorescence, primary screen (AID 1153); details: higher = more signal;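 note: score merges spot fluorescence with signal-to-noise ratio from the scanned slide images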
# [3] = plasmodial surface anion channel blockers, osmotic lysis – cell-based, P. falciparum Indochina, OD700, 1 h, primary screen (AID 1154); details: P. falciparum Indochina infected RBC osmotic lysis, higher = more signal, called active from +8 up or from −8 down
# [4] = plasmodial surface anion channel blockers, osmotic lysis – cell-based, P. falciparum Indochina, OD700, 2 h, primary screen (AID 1155);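 note: lysis reports solute entry through the parasite surface anion channel PSAC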; details: P. falciparum Indochina infected erythrocytes, higher = more signal, called active from +8 up or from −8 down
# [5] = changes in parasitized red cell lysis, either direction – P. falciparum Indochina, OD700, 3 h, PSAC antagonist project, primary screen (AID 1156); details: P. falciparum-infected erythrocytes, osmotic lysis, higher = more signal, called active from +8 up or from −8 down
# [6] = plasmodial surface anion channel blockers, osmotic lysis – cell-based, P. falciparum Indochina, OD700, 18 h, primary screen (AID 1157); details: P. falciparum Indochina infected erythrocytes, osmotic lysis OD700, 18 h; higher = more signal, called active from +8 up or from −8 down
# [7] = S6 kinase pathway phospho-S6 level changes – cell-based, A549, cytoblot, luminescence, serum-stimulated, primary screen (AID 1158); details: 5 h, higher = more signal;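 note: serum-stimulated A549 lung adenocarcinoma cells; signal is phosphorylated S6 detected by cytoblot immunostaining with HRP secondary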
# [8] = biological target: NADPH oxidase 2 (Homo sapiens) (UniProt P04839); assay: compounds shifting NOX2 Amplex Red fluorescence – cell-based, HEK293-NOX2, PMA-stimulated, NOX inhibitor project, primary screen (AID 1159); details: 45 min, higher = more signal, called active from +8 up or from −8 down; note: test concentration not given here
# Chain of NADPH oxidase 2 (Homo sapiens) (P04839 whole entry, looked up): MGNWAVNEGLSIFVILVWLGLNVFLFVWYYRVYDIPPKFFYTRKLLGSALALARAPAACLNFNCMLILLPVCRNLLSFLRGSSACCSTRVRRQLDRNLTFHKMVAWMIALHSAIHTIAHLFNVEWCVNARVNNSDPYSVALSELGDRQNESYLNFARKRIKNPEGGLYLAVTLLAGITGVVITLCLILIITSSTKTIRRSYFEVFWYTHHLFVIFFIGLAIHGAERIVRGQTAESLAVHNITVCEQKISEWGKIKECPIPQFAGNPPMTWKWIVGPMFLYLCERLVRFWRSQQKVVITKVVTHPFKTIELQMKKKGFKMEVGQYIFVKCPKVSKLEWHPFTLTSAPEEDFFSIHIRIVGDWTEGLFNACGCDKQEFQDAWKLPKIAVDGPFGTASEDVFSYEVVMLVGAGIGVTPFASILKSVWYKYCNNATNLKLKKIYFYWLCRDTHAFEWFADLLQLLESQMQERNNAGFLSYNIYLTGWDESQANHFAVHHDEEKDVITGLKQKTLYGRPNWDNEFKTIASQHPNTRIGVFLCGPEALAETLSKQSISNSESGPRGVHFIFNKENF
# [9] = biological target: NADPH oxidase 4 (Homo sapiens) (UniProt Q9NPH5); assay: compounds shifting NOX4 Amplex Red fluorescence – cell-based, HEK293-NOX4, tetracycline-induced, NOX inhibitor project, primary screen (AID 1160); details: HEK293-NOX4, Amplex Red H2O2 fluorescence, 45 min; higher = more signal, called active from +8 up or from −8 down
# Chain of NADPH oxidase 4 (Homo sapiens) (Q9NPH5 whole entry, looked up): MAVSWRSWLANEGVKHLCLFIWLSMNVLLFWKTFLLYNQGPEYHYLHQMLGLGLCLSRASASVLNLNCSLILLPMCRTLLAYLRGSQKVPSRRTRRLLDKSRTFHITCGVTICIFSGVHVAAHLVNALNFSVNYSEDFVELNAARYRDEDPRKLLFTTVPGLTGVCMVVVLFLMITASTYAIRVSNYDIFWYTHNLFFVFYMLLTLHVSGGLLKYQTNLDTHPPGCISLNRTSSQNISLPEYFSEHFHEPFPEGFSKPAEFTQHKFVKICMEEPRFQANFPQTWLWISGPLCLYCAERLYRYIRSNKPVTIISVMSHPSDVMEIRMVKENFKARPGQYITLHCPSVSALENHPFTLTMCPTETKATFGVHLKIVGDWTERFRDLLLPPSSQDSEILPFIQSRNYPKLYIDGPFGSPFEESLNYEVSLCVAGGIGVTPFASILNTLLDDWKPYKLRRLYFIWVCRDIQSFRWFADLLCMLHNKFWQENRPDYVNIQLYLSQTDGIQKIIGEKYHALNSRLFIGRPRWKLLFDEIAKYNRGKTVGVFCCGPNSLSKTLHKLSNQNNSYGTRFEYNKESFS
# [10] = biological target: NADPH oxidase 5 (Homo sapiens) (UniProt Q96PH1); assay: compounds shifting NOX5 Amplex Red fluorescence – cell-based, HEK293-NOX5, NOX inhibitor project, primary screen (AID 1161); details: HEK293-NOX5, ionomycin, 45 min, higher = more signal
# Chain of NADPH oxidase 5 (Homo sapiens) (Q96PH1 whole entry, looked up): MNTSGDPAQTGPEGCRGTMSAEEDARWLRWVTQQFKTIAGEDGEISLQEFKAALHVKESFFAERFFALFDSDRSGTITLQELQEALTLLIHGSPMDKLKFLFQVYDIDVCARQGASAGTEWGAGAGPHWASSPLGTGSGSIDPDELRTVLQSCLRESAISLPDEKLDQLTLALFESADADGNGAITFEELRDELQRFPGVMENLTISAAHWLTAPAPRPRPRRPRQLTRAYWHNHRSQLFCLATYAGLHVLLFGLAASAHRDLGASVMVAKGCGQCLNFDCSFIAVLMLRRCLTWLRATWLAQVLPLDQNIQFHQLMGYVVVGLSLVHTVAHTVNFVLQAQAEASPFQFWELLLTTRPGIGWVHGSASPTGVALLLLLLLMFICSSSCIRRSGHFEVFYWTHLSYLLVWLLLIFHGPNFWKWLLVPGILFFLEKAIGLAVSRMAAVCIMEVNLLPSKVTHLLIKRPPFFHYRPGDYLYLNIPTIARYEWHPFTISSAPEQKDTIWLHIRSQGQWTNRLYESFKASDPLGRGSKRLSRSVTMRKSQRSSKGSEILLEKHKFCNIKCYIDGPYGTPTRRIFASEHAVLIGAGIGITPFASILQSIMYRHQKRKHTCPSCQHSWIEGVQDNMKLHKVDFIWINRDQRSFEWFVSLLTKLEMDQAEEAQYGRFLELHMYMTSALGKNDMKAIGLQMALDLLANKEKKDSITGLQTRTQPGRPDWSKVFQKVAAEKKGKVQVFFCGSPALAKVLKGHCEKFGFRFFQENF
# [11] = compound effects on lung adenocarcinoma cell viability – A549, calcein-AM fluorescence, 48 h, basal, profiling panel (AID 1162); details: higher = more signal; note: test concentration not given here
# [12] = compound effects on differentiated 3T3-L1 adipocyte viability – cell-based, 3T3-L1 adipocytes, calcein-AM fluorescence, 48 h, basal, profiling panel (AID 1163); details: 3T3-L1 adipocytes viability, higher = more signal; note: test concentration not given here
# [13] = compound effects on hepatocellular carcinoma cell viability – HepG2, calcein-AM fluorescence, 48 h, basal, profiling panel (AID 1164); details: higher = more signal; note: test concentration not given here
# [14] = compound effects on multiple myeloma cell viability – MM1S, calcein-AM fluorescence, 48 h, basal, profiling panel (AID 1165); details: higher = more signal;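 note: viability of MM1S multiple myeloma cells under basal unstimulated conditions; test concentration not given here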
# [15] = calcein-AM signal in unstimulated myeloma cells – cell-based, calcein-AM fluorescence, 48 h, PK04 Diversity Set, profiling panel (AID 1166); details: RPMI8226 myeloma viability, higher = more signal;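 note: cells grown under basal conditions without added stimulus; test concentration not given here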
# [16] = JC-1 mitochondrial signal, unstimulated HepG2 cells – cell-based, JC-1 fluorescence, 24 h, 100 nL compound, profiling panel (AID 1167); details: HepG2 mitochondrial potential, higher = more signal; note: test concentration not given here
# [17] = JC-1 mitochondrial signal, unstimulated adipocytes – cell-based, JC-1 fluorescence, 3T3-L1 adipocytes, 24 h, 100 nL compound, profiling panel (AID 1168); details: JC-1 mitochondrial fluorescence, higher = more signal, called active from +8 up or from −8 down; note: test concentration not given here
# [18] = JC-1 mitochondrial signal, unstimulated myeloma cells – cell-based, JC-1 fluorescence, RPMI8226, 24 h, 100 nL compound, profiling panel (AID 1169); details: JC-1 mitochondrial potential fluorescence, higher = more signal; note: test concentration not given here
# [19] = JC-1 mitochondrial signal, unstimulated MM1S myeloma – cell-based, JC-1 fluorescence, 24 h, 100 nL compound, profiling panel (AID 1170); details: MM1S mitochondrial potential, higher = more signal; note: test concentration not given here
# [20] = resazurin metabolic signal in A549 cells – cell-based, resazurin fluorescence, 24 h, PK04 Diversity Set, profiling panel (AID 1171); details: A549 viability, higher = more signal, called active from +8 up or from −8 down; note: test concentration not given here
SMILES,z-score [1],composite z-score [2],z-score [3],z-score [4],z-score [5],z-score [6],z-score [7],z-score [8],z-score [9],z-score [10],z-score [11],z-score [12],z-score [13],z-score [14],z-score [15],z-score [16],z-score [17],z-score [18],z-score [19],z-score [20]
COc1ccc(COC(=O)NN=C2C[C@@H](O)[C@@H](O)[C@@H]3[C@@H]4C(=O)N(c5ccc(F)cc5F)C(=O)[C@@H]4CC[C@H]23)cc1,-0.544 (inactive),0.545,30.2 (active),4.98 (inactive),2.52 (inactive),1.24 (inactive),-0.434,-0.407 (inactive),-0.481 (inactive),-0.876,0.0819,0.232,-1.01,0.698,-0.887,0.361,-0.982 (inactive),-0.112,-1.07,0.764 (inactive)
Cc1ccc(S(=O)(=O)NC(CCc2ccccc2)CC(=O)C(C)(C)C)cc1 (stereo not given),-0.286 (inactive),-0.125,0.603 (inactive),0.0974 (inactive),-0.573 (inactive),0.124 (inactive),-0.566,-1.18 (inactive),0.0624 (inactive),-0.868,0.0378,-0.795,-0.869,0.0642,-0.156,-0.696,-0.255 (inactive),-0.201,-0.236,1.34 (inactive)
CO[C@H]1COC(=O)[C@@H](C)COC(=O)[C@@H](OCc2ccccc2)C=C[C@@H]1C,-0.303 (inactive),-0.235,-0.347 (inactive),0.32 (inactive),0.328 (inactive),-0.0659 (inactive),-0.286,0.237 (inactive),0.566 (inactive),-0.609,-0.162,-0.197,0.373,-0.112,0.473,0.485,0.531 (inactive),0.458,0.0911,0.39 (inactive)
CON=C[C@@H](C)[C@H](OCc1ccccc1)C(C)C,-2.85 (inactive),-0.378,0.0221 (inactive),0.234 (inactive),0.718 (inactive),-1.37 (inactive),0.564,-0.307 (inactive),-1.21 (inactive),-0.786,-1.1,0.425,-0.0832,-0.43,-1.01,0.0714,0.634 (inactive),-0.408,0.699,0.073 (inactive)
COC(=O)CC=C[C@@H](C)[C@@H](C=NO[C@@H](C)c1cn([C@H](CO)Cc2ccccc2)nn1)OC,-0.64 (inactive),-0.275,-0.762 (inactive),-1.66 (inactive),-0.726 (inactive),-1.8 (inactive),1.32,-0.374 (inactive),0.173 (inactive),0.874,0.52,1.03,0.656,0.354,-0.609,0.341,1.08 (inactive),0.0532,0.723,-0.493 (inactive)
CC(CCN1CCCCc2nc(C)c(C)cc21)=NOC[C@@H](C)[C@H](OCc1ccccc1)C(C)C,-0.605 (inactive),-0.502,-0.0226 (inactive),-1.71 (inactive),0.167 (inactive),-1.99 (inactive),1.08,-1.86 (inactive),-0.629 (inactive),-3.18,0.139,0.588,1.39,-1.5,0.327,-0.728,0.155 (inactive),0.0506,-1.06,-0.472 (inactive)
COC(=O)[C@@H]1CC[C@H](C)[C@@H](c2ccc(C)cc2)N1C(=O)c1ccc(C=NO[C@@H]2O[C@H](COC(C)=O)[C@@H](OC(C)=O)[C@H](OC(C)=O)[C@H]2OC(C)=O)cc1,-0.492 (inactive),0.0391,-0.013 (inactive),-0.647 (inactive),0.819 (inactive),-1.79 (inactive),1.02,-0.454 (inactive),-0.674 (inactive),-2.1,-1.3,0.216,-0.373,-0.82,-1.17,2.74,0.28 (inactive),-0.139,0.155,0.855 (inactive)
CON=C[C@@H](NS(=O)(=O)c1ccc(C)cc1)[C@H](C)C=CCC(=O)OC,-1.47 (inactive),-0.0984,0.553 (inactive),0.849 (inactive),-0.459 (inactive),0.539 (inactive),0.22,-0.153 (inactive),-0.345 (inactive),-0.415,1.19,-0.951,0.244,0.561,0.226,0.271,-0.95 (inactive),-0.0325,0.0264,-0.262 (inactive)
C[C@@H]1NC(=O)[C@@H](C)COC(=O)[C@H](C)NC(=O)[C@@H](C)COC1=O,-2.21 (inactive),-0.248,0.116 (inactive),-0.334 (inactive),-0.172 (inactive),-1.15 (inactive),0.35,-0.0632 (inactive),-1.11 (inactive),0.136,-0.838,1.19,0.1,-0.426,-0.604,0.503,0.42 (inactive),0.0799,0.307,0.228 (inactive)
